# Screen size: about 5,500 compounds; about 2,000 (36%) were called active. Another 18% or so got no clear call; they are omitted. This is one part of the list. Unmarked numbers belong to inactive results. No stated cut-off is given here; in the data, active means normalized growth mostly below about 0.91 (no sharp cut-off); inconclusive means no clear call, values can overlap the other calls; inactive means mostly above about 0.92.
# Experiment: chemical genetic growth profiling, strain panel (AID 1159580);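 further: tested at 20 µM; growth read once vehicle control cultures reached saturation at 30 °C; 1 = growth at the plate median or of vehicle wells; lower values mean less growth of the strain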
# Conditions: S. cerevisiae deletion strains, growth OD
# [1] = locus YAR019C, strain CDC15, active compounds read low
# [2] = locus YBL105C, strain PKC1, active compounds read low
# [3] = locus YBR135W, strain CKS1, active compounds read low
# [4] = locus YBR136W, strain MEC1, active compounds read low
# [5] = locus YBR160W, strain CDC28, active compounds read low
# [6] = locus YDL017W, strain CDC7, active compounds read low
# [7] = locus YDL028C, strain MPS1, active compounds read low
# [8] = locus YDL101C, strain DUN1, active compounds read low
# [9] = locus YDL108W, strain KIN28, active compounds read low
# [10] = locus YDL132W, strain cdc53, active compounds read low
# [11] = locus YDL214C, strain PRR2, active compounds read low
# [12] = locus YDR052C, strain DBF4, active compounds read low
# [13] = locus YDR054C, strain cdc34, active compounds read low
# [14] = locus YDR226W, strain ADK1, active compounds read low
# [15] = locus YDR477W, strain SNF1, active compounds read low
# [16] = locus YER123W, strain YCK3, active compounds read low
# [17] = locus YER133W, strain GLC7, active compounds read low
# [18] = locus YFL009W, strain cdc4, active compounds read low
# [19] = locus YFL029C, strain CAK1, active compounds read low
# [20] = locus YFR003C, strain YPI1, active compounds read low
# [21] = locus YFR019W, strain FAB1, active compounds read low
# [22] = locus YFR028C, strain CDC14, active compounds read low
# [23] = locus YGR040W, strain KSS1, active compounds read low
# [24] = locus YGR052W, strain FMP48, active compounds read low
# [25] = locus YGR092W, strain DBF2, active compounds read low
# [26] = locus YHR030C, strain SLT2, active compounds read low
# [27] = locus YHR079C, strain IRE1, active compounds read low
# [28] = locus YHR082C, strain KSP1, active compounds read low
# [29] = locus YHR205W, strain SCH9, active compounds read low
# [30] = locus YIL147C, strain SLN1, active compounds read low
# [31] = locus YJL095W, strain BCK1, active compounds read low
# [32] = locus YJL128C, strain PBS2, active compounds read low
# [33] = locus YJL157C, strain FAR1, active compounds read low
# [34] = locus YJR016C, strain ILV3, active compounds read low
# [35] = locus YJR066W, strain TOR1 (second series), active compounds read low
# [36] = locus YJR066W, strain TOR1, active compounds read low
# [37] = locus YKL048C, strain ELM1, active compounds read low
# [38] = locus YKL067W, strain YNK1, active compounds read low
# [39] = locus YKL101W, strain HSL1, active compounds read low
# [40] = locus YKL193C, strain SDS22, active compounds read low
# [41] = locus YKL203C, strain TOR2, active compounds read low
# [42] = locus YLR113W, strain HOG1, active compounds read low
# [43] = locus YLR133W, strain CKI1, active compounds read low
# [44] = locus YLR403W, strain SFP1, active compounds read low
# [45] = locus YML070W, strain DAK1, active compounds read low
# [46] = locus YMR001C, strain CDC5, active compounds read low
# [47] = locus YMR205C, strain PFK2 (second series), active compounds read low
# [48] = locus YMR277W, strain FCP1, active compounds read low
# [49] = locus YNL006W, strain LST8, active compounds read low
# [50] = locus YNL020C, strain ARK1, active compounds read low
# [51] = locus YNL161W, strain CBK1, active compounds read low
# [52] = locus YNL183C, strain NPR1, active compounds read low
# [53] = locus YNL207W, strain RIO2, active compounds read low
# [54] = locus YNL222W, strain SSU72, active compounds read low
# [55] = locus YNL307C, strain MCK1 (second series), active compounds read low
# [56] = locus YOL078W, strain AVO1, active compounds read low
# [57] = locus YOL136C, strain PFK27, active compounds read low
# [58] = locus YOR061W, strain CKA2, active compounds read low
# [59] = locus YOR119C, strain RIO1, active compounds read low
# [60] = locus YOR231W, strain MKK1, active compounds read low
# [61] = locus YOR329C, strain SCD5, active compounds read low
# [62] = locus YPL031C, strain PHO85, active compounds read low
# [63] = locus YPL153C, strain RAD53, active compounds read low
# [64] = locus YPL204W, strain HRR25, active compounds read low
# [65] = locus YPL209C, strain IPL1, active compounds read low
# [66] = locus YPL256C, strain CLN2, active compounds read low
# [67] = locus YPR025C, strain CCL1, active compounds read low
# [68] = locus YPR106W, strain ISR1, active compounds read low
# [69] = locus YPR111W, strain DBF20, active compounds read low
# [70] = strain NNK1, active compounds read low
# [71] = strain TSCII, active compounds read low
compound,measurement,setting,value
CCCCCC[C@@H]([C@@H](C)O)n1cnc2c(N)ncnc21,normalized growth,"locus YAL040C, strain CLN3, active compounds read low",1.02
same,normalized growth,"locus YCL061C, strain MRC1 (second series), active compounds read low",1
same,normalized growth,"locus YDR150W, strain NUM1, active compounds read low",1.01
same,normalized growth,"locus YDR363W, strain ESC2, active compounds read low",1
same,normalized growth,"locus YER002W, strain NOP16, active compounds read low",1.01
same,normalized growth,"locus YGR229C, strain SMI1, active compounds read low",0.945
same,normalized growth,"locus YJR075W, strain HOC1, active compounds read low",0.99
same,normalized growth,"locus YMR263W, strain SAP30, active compounds read low",1
same,normalized growth,"locus YNL128W, strain TEP1, active compounds read low",0.992
same,normalized growth,"locus YNL175C, strain NOP13, active compounds read low",1.02
same,normalized growth,"locus YNL197C, strain WHI3, active compounds read low",1.01
same,normalized growth,"locus YNL224C, strain SQS1, active compounds read low",0.992
same,normalized growth,"locus YOR083W, strain WHI5 (second series), active compounds read low",1.06
same,normalized growth,"locus YPL241C, strain CIN2, active compounds read low",1
CC(C)CSc1nnc(CSCc2nc(-c3ccc(Cl)cc3)cs2)n1C,normalized growth,[1],0.979
same,normalized growth,[2],0.964
same,normalized growth,[3],0.968
same,normalized growth,[4],0.964
same,normalized growth,[5],0.97
same,normalized growth,[6],0.974
same,normalized growth,[7],0.966
same,normalized growth,[8],0.958
same,normalized growth,[9],0.96
same,normalized growth,[10],0.961
same,normalized growth,[11],0.94
same,normalized growth,[12],0.974
same,normalized growth,[13],0.968
same,normalized growth,[14],0.974
same,normalized growth,[15],0.965
same,normalized growth,[16],0.913
same,normalized growth,[17],0.954
same,normalized growth,[18],0.976
same,normalized growth,[19],0.973
same,normalized growth,[20],0.965
same,normalized growth,[21],0.946
same,normalized growth,[22],0.97
same,normalized growth,[23],0.931
same,normalized growth,[24],0.979
same,normalized growth,[25],0.981
same,normalized growth,[26],1.03
same,normalized growth,[27],1.06
same,normalized growth,[28],1.03
same,normalized growth,[29],0.988
same,normalized growth,[30],0.962
same,normalized growth,[31],0.956
same,normalized growth,[32],0.929
same,normalized growth,[33],0.956
same,normalized growth,[34],0.971
same,normalized growth,[35],0.961
same,normalized growth,[36],1.05
same,normalized growth,[37],0.954
same,normalized growth,[38],0.95
same,normalized growth,[39],0.925
same,normalized growth,[40],0.971
same,normalized growth,[41],1.02
same,normalized growth,[42],0.865
same,normalized growth,[43],0.927
same,normalized growth,[44],0.948
same,normalized growth,[45],0.929
same,normalized growth,[46],0.973
same,normalized growth,[47],0.961
same,normalized growth,[48],0.966
same,normalized growth,[49],0.979
same,normalized growth,[50],0.941
same,normalized growth,[51],0.973
same,normalized growth,[52],1.01
same,normalized growth,[53],0.967
same,normalized growth,[54],0.972
same,normalized growth,[55],0.974
same,normalized growth,[56],0.964
same,normalized growth,[57],0.882
same,normalized growth,[58],0.939
same,normalized growth,[59],1.01
same,normalized growth,[60],0.944
same,normalized growth,[61],0.974
same,normalized growth,[62],0.95
same,normalized growth,[63],0.96
same,normalized growth,[64],0.917
same,normalized growth,[65],0.974
same,normalized growth,[66],0.999
same,normalized growth,[67],0.969
same,normalized growth,[68],0.962
same,normalized growth,[69],0.95
same,normalized growth,[70],0.966
same,normalized growth,[71],0.969
O=C(CSCc1nc(-c2ccc(Cl)cc2)cs1)N/N=C\c1cccs1,normalized growth,[1],0.984
same,normalized growth,[2],0.97
same,normalized growth,[3],0.969
same,normalized growth,[4],0.972
same,normalized growth,[5],0.969
same,normalized growth,[6],0.97
same,normalized growth,[7],0.973
same,normalized growth,[8],0.978
same,normalized growth,[9],0.975
same,normalized growth,[10],0.966
same,normalized growth,[11],0.91
same,normalized growth,[12],0.98
same,normalized growth,[13],0.97
same,normalized growth,[14],0.972
same,normalized growth,[15],0.953
same,normalized growth,[16],0.908
same,normalized growth,[17],0.946
same,normalized growth,[18],0.971
same,normalized growth,[19],0.973
same,normalized growth,[20],0.962
same,normalized growth,[21],0.929
same,normalized growth,[22],0.963
same,normalized growth,[23],0.935
same,normalized growth,[24],0.948
same,normalized growth,[25],0.98
same,normalized growth,[26],1.01
same,normalized growth,[27],1.03
same,normalized growth,[28],0.998
same,normalized growth,[29],0.935
same,normalized growth,[30],0.975
same,normalized growth,[31],0.936
same,normalized growth,[32],0.924
same,normalized growth,[33],0.95
same,normalized growth,[34],0.974
same,normalized growth,[35],0.951
same,normalized growth,[36],1.02
same,normalized growth,[37],0.944
same,normalized growth,[38],0.932
same,normalized growth,[39],0.921
same,normalized growth,[40],0.972
same,normalized growth,[41],1
same,normalized growth,[42],0.831 (active)
same,normalized growth,[43],0.917
same,normalized growth,[44],0.933
same,normalized growth,[45],0.93
same,normalized growth,[46],0.976
same,normalized growth,[47],0.942
same,normalized growth,[48],0.98
same,normalized growth,[49],0.973
same,normalized growth,[50],0.925
same,normalized growth,[51],0.969
same,normalized growth,[52],0.971
same,normalized growth,[53],0.967
same,normalized growth,[54],0.974
same,normalized growth,[55],0.956
same,normalized growth,[56],0.966
same,normalized growth,[57],0.866
same,normalized growth,[58],0.943
same,normalized growth,[59],0.994
same,normalized growth,[60],0.927
same,normalized growth,[61],0.975
same,normalized growth,[62],0.96
same,normalized growth,[63],0.969
same,normalized growth,[64],0.906
same,normalized growth,[65],0.969
same,normalized growth,[66],0.965
same,normalized growth,[67],0.979
same,normalized growth,[68],0.97
same,normalized growth,[69],0.952
same,normalized growth,[70],0.966
same,normalized growth,[71],0.968

# From PubChem BioAssay AID1159580 (chemical genetic matrix, 2015)
